Bioassay records: PubChem BioAssay, Broad Institute
Shown are actives, neighbours in structure and some others; about 2.8% of the full set was active somewhere.
FGF22 binding – binders of recombinant human FGF22 by thermal shift; activity (Tm shift, normalised), % at 9.99 µM; AID 651658; SYPRO orange fluorescence; percent of sucrose octasulfate shift, DMSO zero; actives 1.5% (n = 340,000);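 active = mean Tm shift, scaled 0 neutral to 100 positive control, at about 1.3% or above, every replicate too, limit read from the data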
CDK5 inh – blocks human CDK5/p35 kinase activity; actives 0.01% (n = 330,000); Q00535+Q15078; Recombinant CDK5/p35, ADP-Glo luminescence, 60 min; inhibition, % at 10 µM;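 active = highest replicate inhibition of at least 50% and at least 75% of replicates reaching 50%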;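 note: plate controls were DMSO neutral control for no effect and GW8510 at 10 µM for full effect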
Target sequence (Q00535 whole entry, looked up): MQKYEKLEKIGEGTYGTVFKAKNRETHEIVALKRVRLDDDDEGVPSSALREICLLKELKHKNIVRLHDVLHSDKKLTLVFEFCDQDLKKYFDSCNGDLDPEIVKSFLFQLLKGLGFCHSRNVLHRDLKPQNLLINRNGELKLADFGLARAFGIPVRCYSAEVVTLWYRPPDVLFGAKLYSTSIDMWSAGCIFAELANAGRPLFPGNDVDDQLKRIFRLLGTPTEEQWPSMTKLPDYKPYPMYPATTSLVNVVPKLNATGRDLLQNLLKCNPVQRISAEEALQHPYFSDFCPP
Target sequence (Q15078 whole entry, looked up): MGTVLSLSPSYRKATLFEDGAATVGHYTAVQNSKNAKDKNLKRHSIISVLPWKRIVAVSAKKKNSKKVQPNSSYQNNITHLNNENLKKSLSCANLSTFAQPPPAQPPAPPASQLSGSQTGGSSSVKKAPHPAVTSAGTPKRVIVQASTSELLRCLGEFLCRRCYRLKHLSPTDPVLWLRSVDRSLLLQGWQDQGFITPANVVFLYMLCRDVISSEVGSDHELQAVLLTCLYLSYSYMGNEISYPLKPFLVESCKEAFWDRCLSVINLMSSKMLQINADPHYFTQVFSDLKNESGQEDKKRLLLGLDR
dFosB activator – activators of mouse delta FosB homodimer; P13346; purified delta FosB, TAMRA-CDK5 oligo fluorescence polarization; percent of positive-control signal above neutral wells; activation, % at 25 µM; actives 0.99% (n = 340,000);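 active = mean activation above about 17%, with every replicate also reaching it, limit read from the data, passing the limit was not always enough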
PvdQ inh – blocks Pseudomonas aeruginosa PvdQ acylase activity. inhibition, % at 10 µM. actives 0.063% (n = 340,000). purified PvdQ acylase, fluorescence plate reader; in the data active = inhibition above about 30%, passing the limit was not always enough;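 note: 0% = vehicle neutral wells and 100% = reference inhibitor wells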
SIRT5 block – sirtuin-5 (human) deacylase inhibition. Q9NXA8. Purified SirT5, succinyl-peptide AMC, trypsin-coupled fluorescence. inhibition, % at 15 µM. actives 1.1% (n = 330,000). AID 652115; in the data active = inhibition above about 15%
PglD inh – PglD (C. jejuni) enzyme inhibition. actives 0.098% (n = 360,000). inhibition, % at 12.5 µM. purified PglD enzyme, DTNB colorimetric CoA detection; in the data active = inhibition above about 16%, passing the limit was not always enough
Active calls of the source: *; ! = repeats disagree.

How did O=C(NCCOc1ccccc1)c1cc(C(=O)NCCOc2ccccc2)cc([N+](=O)[O-])c1 do in these assays?
CDK5 inh: -1; dFosB activator: -4; PvdQ inh: 3; PglD inh: -1

What do the screens show for `COc1ccc2c3c(n(C)c2c1)[C@@H](CO)N(C(=O)c1ccc(F)cc1)CC31CCN(C(C)=O)CC1`?
FGF22 binding: 0

How did O=C(Cn1cnc2c(NCc3ccccc3)ncnc21)NCc1ccccc1 do in these assays?
FGF22 binding: 0; CDK5 inh: 0; dFosB activator: -2; PvdQ inh: -7; SIRT5 block: 3; PglD inh: 1

How did C[C@H](CO)N1C[C@H](C)[C@H](CN(C)CC2CC2)Oc2cc(C#Cc3ccc(F)cc3)ccc2S1(=O)=O do in these assays?
SIRT5 block: 17*; PglD inh: 0

What do the screens show for `Cn1c(=O)n(C)c2cc(/C=N/N=C3/NC(=O)C(CC(=O)O)S3)ccc21` (configuration not stated)?
FGF22 binding: 0; CDK5 inh: 3; dFosB activator: 4; PvdQ inh: -1; SIRT5 block: 19*

How did C[C@H](CO)N1C[C@H](C)[C@@H](CN(C)C(=O)Nc2cccc3ccccc23)Oc2c(NC(=O)c3ccncc3)cccc2C1=O do in these assays?
FGF22 binding: 0; SIRT5 block: -5; PglD inh: -9

How did COc1ccc(S(=O)(=O)N2CCCC2)cc1Br do in these assays?
FGF22 binding: 0; CDK5 inh: -1; dFosB activator: -9; PvdQ inh: -19; SIRT5 block: -1; PglD inh: -3

Results for Cc1cc(N)n(-c2ccc(Oc3ccccc3)c(S(=O)(=O)O)c2)n1 ?
FGF22 binding: 0; CDK5 inh: -6; dFosB activator: 7; PvdQ inh: -18; SIRT5 block: 47*

How did CC(=O)Nc1ccc2c(c1)Cc1ccc(Cl)cc1-2 do in these assays?
FGF22 binding: 0; CDK5 inh: -2; dFosB activator: -3; PvdQ inh: 8; SIRT5 block: 1; PglD inh: 2

Results for O=C(NCCc1csc(-c2cccnc2)n1)c1ccccc1Br ?
FGF22 binding: 0; CDK5 inh: 1; dFosB activator: -13; PvdQ inh: 2; SIRT5 block: 15*; PglD inh: -2

What do the screens show for `CC(C)CCN1CCN(CC(c2ccccc2)c2ccccc2)CC1CCO` (configuration not stated)?
FGF22 binding: 43*; CDK5 inh: -1; dFosB activator: 1; PvdQ inh: -16; SIRT5 block: 0; PglD inh: 0

Results for O=C(N/N=C/c1cc([N+](=O)[O-])ccc1Cl)c1cnccn1 ?
FGF22 binding: 43*; CDK5 inh: 0; dFosB activator: -1; PvdQ inh: 0; SIRT5 block: 4; PglD inh: -2

What do the screens show for `N#CC(c1ccccc1)c1ccc(=O)[nH]n1` (configuration not stated)?
FGF22 binding: 0; CDK5 inh: -1; dFosB activator: 6; PvdQ inh: 9; SIRT5 block: -2

How did CSc1ncc(C(=O)Nc2ccc(C(C)=O)cc2)c(-c2ccccc2)n1 do in these assays?
FGF22 binding: 0; CDK5 inh: -1; dFosB activator: 5; PvdQ inh: 11; SIRT5 block: 21*; PglD inh: 4

How did C[C@@H]1CCCCO[C@H](CN(C)Cc2ccc(C(F)(F)F)cc2)[C@H](C)CN([C@H](C)CO)C(=O)c2cc(NS(=O)(=O)c3cccs3)ccc2O1 do in these assays?
FGF22 binding: 0; SIRT5 block: 16*; PglD inh: 2

How did Cc1ccc(N/N=C(\C#N)C(N)=S)cc1C do in these assays?
FGF22 binding: 44*; CDK5 inh: 1; dFosB activator: 2; PvdQ inh: -1; SIRT5 block: -3

How did C[C@H](CO)N1C[C@H](C)[C@H](CN(C)C(=O)c2cnccn2)Oc2ncc(C#CCC3CCCC3)cc2C1=O do in these assays?
FGF22 binding: 0; SIRT5 block: 0; PglD inh: 2

Results for O=C(CN1C(=O)/C(=C/c2ccc(Cl)cc2)SC1=S)NC1C=CS(=O)(=O)C1 (configuration not stated) ?
FGF22 binding: 0; CDK5 inh: 1; dFosB activator: 23*; PvdQ inh: 3; SIRT5 block: -5; PglD inh: 7

Results for N/C(CSc1ccc(Cl)cc1)=N\NC(=O)c1ccncc1 ?
FGF22 binding: 43*; CDK5 inh: 1; dFosB activator: 6; PvdQ inh: 4; SIRT5 block: 1

Results for Cc1noc(C)c1NC(=O)Nc1ccc2c(c1)CC(=O)N([C@H](C)CO)C[C@@H](C)[C@@H](CN(C)Cc1ccc(-c3ccccc3)cc1)O2 ?
FGF22 binding: 0; SIRT5 block: 16*

Results for CN(C)C(CNC(=O)CCNC(=O)c1ccc(Cl)cc1)c1ccco1 (configuration not stated) ?
FGF22 binding: 0; CDK5 inh: 0; dFosB activator: -7; PvdQ inh: -8; SIRT5 block: 24*; PglD inh: -5

Results for C[C@@H]1CN([C@H](C)CO)C(=O)Cc2cc(NC(=O)Nc3ccccc3)ccc2O[C@H]1CN(C)S(=O)(=O)c1ccc(F)cc1 ?
FGF22 binding: 0; SIRT5 block: 2; PglD inh: -8

Results for CCCc1cc(=O)n2[nH]c(C(F)(F)F)nc2n1 ?
FGF22 binding: 43*; CDK5 inh: 1; dFosB activator: 5; PvdQ inh: 3; SIRT5 block: 0; PglD inh: -1

What do the screens show for `N#CC(=C1Nc2ccccc2N1)S(=O)(=O)c1ccccc1`?
FGF22 binding: 43*; CDK5 inh: -2; dFosB activator: 4; PvdQ inh: -1; SIRT5 block: 1; PglD inh: 5

How did O=C(CSc1ncc(S(=O)(=O)c2ccccc2)c(=O)[nH]1)Nc1ccccc1Cl do in these assays?
FGF22 binding: 0; CDK5 inh: -1; dFosB activator: 0; PvdQ inh: -15; SIRT5 block: 1

How did C[C@@H](O)C#Cc1ccc2c(c1)O[C@@H](CN(C)Cc1ccccc1)[C@@H](C)CN([C@@H](C)CO)S2(=O)=O do in these assays?
FGF22 binding: 0; SIRT5 block: -2; PglD inh: 0

Results for Cc1ccc(C(=O)OCC(=O)NCc2ccco2)s1 ?
FGF22 binding: 44*; CDK5 inh: 0; dFosB activator: -10; PvdQ inh: -8; SIRT5 block: -5

Results for C[C@H]1CN([C@@H](C)CO)C(=O)Cc2cc(NC(=O)CCCCCC(=O)Nc3ccccc3N)ccc2O[C@H]1CN(C)Cc1ccc(Oc2ccccc2)cc1 ?
FGF22 binding: 0; SIRT5 block: 20*; PglD inh: -3

How did O=S(=O)(N[C@@H]1CC[C@@H](CCn2cc(-c3cccnc3)nn2)O[C@H]1CO)c1ccccc1 do in these assays?
FGF22 binding: 0; SIRT5 block: 16*; PglD inh: 2
